# Most compounds without a hit are left out; they make up all but 21% or so of the library.
# NS1 inh = inhibitors of influenza NS1 protein function; actives 0.4% (n = 270,000); Potency, µM (top dose mostly 46.1 µM), without a hit: top-dose activity, positive = more growth; calls by dose curve; also: potency is read from the fitted curve at half-maximal effect; actives are rising curves; nearly all actives have a fitted effect of over 50% in size
#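 Growth recovery, yeast-based: influenza A NS1 expressed in S. cerevisiae causes slow growth, and suppressors are detected by OD600. The parent strain without NS1 is used as positive control.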
# Pf growth 48h = P. falciparum growth inhibition at 48 hours (one generation). P. falciparum luciferase growth in erythrocytes, 48 h. AID 504832. actives 5.9% (n = 310,000). Potency, µM (series often up to 28.7 µM), inactives show at the top dose activity change, negative = inhibition, most hits filed as inhibitors; also: potency is read from the fitted curve at half-maximal effect; % is scaled to controls: 0 for no effect and ±100 for the full control effect
#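 Cell-based growth assay: transgenic P. falciparum expressing firefly luciferase, cultured in red cells within RPMI 1640 containing 0.5% w/v Albumax, 24 mM bicarbonate and gentamycin. A drop in luciferase activity indicates inhibition.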
# Shiga toxin inh = Shiga toxin inhibition; inhibition, % at 38.7 µM; actives 9.2% (n = 290,000); AID 2315; Vero cells, Shiga toxin protein synthesis inhibition reporter; in the data active = inhibition mostly above about 28%, no sharp cut-off; inactive = mostly below about 43%; also: 0% is about no effect
# CHX counter = affects cycloheximide protein synthesis inhibition readout, counter-screen | actives 12% (n = 300,000) | max response, % | cell reporter, cycloheximide protein synthesis inhibition counterscreen; in the data active = max response mostly above about 13%, no sharp cut-off; inactive = mostly below about 14%; also: read at 38.3 µM for the half of the compounds with a filed dose; 0% is about no effect
# Pf growth 96h = inhibits malaria parasite growth, 96 h. AID 504834. actives 6.9% (n = 320,000). P. falciparum luciferase reporter growth, 96 h. Potency, µM (series often up to 28.7 µM), for the others: top-dose activity change, negative = inhibition, usual class: inhibitors; also: potency is read from the fitted curve at half-maximal effect; % is scaled to controls: 0 for no effect and ±100 for the full control effect
#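 Readout is luminescence from an integrated firefly luciferase in P. falciparum. Red cells, 2% hematocrit and 0.05% parasitemia final, were cultured with compound through two parasite generations (96 hours) at 37 C, 5% CO2.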
# Sm TGR inh = blocks Schistosoma mansoni thioredoxin glutathione reductase | AID 485364 | actives 3% (n = 360,000) | Q962Y6 | purified TGR, DTNB reduction, TNB absorbance 405 nm | Potency, µM (doses to about 114 µM), for the others: at the top dose activity change, negative = inhibition, actives largely listed as inhibitors; also: potency is read from the fitted curve at half-maximal effect; % is scaled to controls: 0 for no effect and ±100 for the full control effect; nearly all actives have a fitted effect of over 60% in size
#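 TGR 20 nM + NADPH 100 uM (dispensed conc.), cpd preinc 15 min RT; start with NADPH (500 uM addition) then DTNB (15 mM addition). Kinetic TNB absorbance, 405 nm filter. Four-parameter Hill fit across titration.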
# * marks the source's active call; other numbers are inactive results; i = inactive; ? = inconclusive; . = not tested or not shown; [ ] = dose if it differs, or a comment. Unless noted, calls follow the shape of the dose curve; as a rule, active = well fitted curve in the direction sought with a large enough effect; inconclusive = small, poorly fitted or top-dose-only effect, or another doubt; inactive = no such curve, though single readings can be large; an effect the other way counts as inactive or inconclusive.
SMILES,NS1 inh,Pf growth 48h,Shiga toxin inh,CHX counter,Pf growth 96h,Sm TGR inh
CCOC(=O)C1(Cc2ccc(OC)cc2)CCN(C(=O)CCn2cccn2)CC1,-3%,5%,88,30*,-13%,2%
NC(=O)N/N=C/c1ccc(-c2ccc([N+](=O)[O-])cc2)o1,3%,53%,25,25*,-26%,73%
CN(c1ccccc1)S(=O)(=O)c1cccc(C(=O)NC2CC(C)(C)NC(C)(C)C2)c1,.,-19%,.,.,-25%,1%
C=C(C)c1cccc(C(C)(C)NC(=O)Nc2nncs2)c1,0%,-11%,-6,-2,2%,-3%
COc1ccc(C)c2sc(N(CCCN(C)C)C(=O)c3ccc4c(c3)OCCO4)nc12,.,9.3µM*,.,.,8.3µM*,-13%
Cc1ccc(S(=O)(=O)NCCC(=O)NNC(=O)COc2ccccc2Cl)cc1C,.,-26%,.,.,-69%,1%
O=C(c1cnc2c(c1)COc1ccccc1-2)c1ccccc1O,.,.,.,.,.,5%
CCC(CC)=NNC(=O)c1ccccc1OCc1ccc(F)cc1,18%,11%,-3,6,?,-1%
CC(/C=N/NC(=O)c1ccc(Cn2cc([N+](=O)[O-])cn2)o1)=C\c1ccccc1,14%,-11%,72*,26*,?,-28%
CCOc1cc(CNn2nnnc2N)cc(Cl)c1OCC(=O)NC(C)(C)C,-5%,?,-2,-2,?,3%
CC(=O)Nc1cccc(NC(=O)CSc2ccc(-c3cccnc3)nn2)c1,.,?,-4,6,-29%,6%
Cc1ccc2[nH]c(C)cc(=O)c2c1,.,.,i,-1,.,.
CCCSc1nc(SCC(=O)NCc2ccccc2)c2c3c(sc2n1)COC(C)(CC)C3 (configuration not stated),1%,?,-5,-2,15µM*,9%
O=C(O)c1cc(S(=O)(=O)NC(Cc2c[nH]c3ccccc23)C(=O)O)ccc1Cl (configuration not stated),-2%,0%,23,-1,-7%,0%
O=C(O)[C@H]1CC=CC[C@@H]1C(=O)Nc1cccc(O)c1,17%,.,.,.,.,.
Cc1cccc(NC(=O)CN(C)S(=O)(=O)c2ccc(Cl)cc2)n1,-4%,-3%,13,-2,30%,0%
Cc1ccc2c(c1C)NC(=O)C21N2CCCC2C(C(=O)c2ccc3ccccc3c2)C12C(=O)Nc1ccccc12 (configuration not stated),22%,9.3µM*,39,56*,9.3µM*,6%
Cc1cc(NC(=O)c2cc(-c3ccc(OC(C)C)cc3)nc3ccccc23)no1,-7%,?,39,20*,-13%,-8%
Cc1ccc(CNc2oc(-c3ccc(COc4ccc(Cl)cc4)o3)nc2C#N)cc1,.,.,.,.,.,-4%
CCc1c(C)nc(N)n2c(SCC(=O)Nc3ccccc3)nnc12,8%,3%,-11,2,37%,-26%
Cc1cccc(C)c1NC(=O)CSc1nnc(-c2ccncc2)n1Cc1ccco1,-1%,.,-20,-4,13%,8%[11.4 µM]
C=CCOc1c(Br)cc(CNc2ccc(NC(=O)C(C)C)c(OC)c2)cc1OCC,5%,9.3µM*,10,34*,?,-29%
Cc1ccc(N/C=C/C(=O)C(C)(C)C)c(O)c1,8%,.,68*,62*,?,5%
O=C(Nc1cccnc1Cl)c1cccc(F)c1,7%,14%,6,10,49%,-14%
Cc1ccc(C)c(S(=O)(=O)N2CCN(C(=O)CCc3nc4ccccc4c(=O)[nH]3)CC2)c1,.,?,.,.,10µM*,-7%
SMILES,NS1 inh,Pf growth 48h,Shiga toxin inh,CHX counter,Pf growth 96h,Sm TGR inh
N#Cc1ccccc1Cn1c(=O)n(Cc2ccc(C(=O)NCc3ccco3)cc2)c(=O)c2ccccc21,11%,2.9µM*,-1,-1,81%,-3%
CCC1COC(c2cccn2Cc2ccccc2Cl)=N1 (configuration not stated),0%,9%,-12,-5,12µM*,5%
CCC1Oc2ccc(C)cc2N(CC(=O)N(Cc2cccnc2)Cc2ccc(C)o2)C1=O (configuration not stated),-18%,12µM*,1,-5,251%,-13%
CN(C)c1ccc(N/C=C/C(=O)c2ccco2)cc1,-2%,.,91*,49*,?,-24%
O=C(CCN1C(=O)NC2(CCCC2)C1=O)Nc1ccc(-c2nc3ccccc3s2)cc1,.,74%,.,.,-15%,4%
CCOC(=O)c1sc(=S)n(-c2ccccc2)c1N(C(C)=O)C(C)=O,.,23%,-4,1,72%,29%
CCCN(C(=O)CCc1nc(-c2ccc(C)cc2)no1)c1ccc(OCC)cc1,.,.,.,.,.,10%
CCN1c2ccccc2-c2nc3ccccc3n2C1c1cccnc1 (configuration not stated),-108%,9.3µM*,19,0,-2%[5.75 µM],-11%
CC(=O)c1cccc(Nc2ccc(-c3ccccc3F)nn2)c1,.,304%,94*,38*,6%,0%
C/C(CC(=O)Nc1cc(C)ccn1)=N\NC(=O)COc1cccc(C)c1,2%,49%,-12,31*,?,-1%
CCOC(=O)N1CCC(NC(=O)CSCc2nc(-c3sccc3C)oc2C)CC1,0%,.,2,-7,?,40µM*
COc1ccc(N2C(=O)CC(Sc3n[nH]c(-c4cccc(C)c4)n3)C2=O)cc1 (configuration not stated),-2%,?,24,5,?,0.32µM*
O=S(=O)(NCCC1=CCCCC1)c1ccc(F)cc1,-32%,35%,-3,9,10%,-18%
NS(=O)(=O)c1ccc(CNC(=O)/C=C/c2c(F)cccc2Cl)cc1,1%,7%,12,-4,-7%,.
N=c1oc2cc(O)ccc2cc1C(=O)Nc1ccc(F)cc1,-37%,31%,43*,27*,-7%,-18%
CCc1ccc(-c2nc(CS(=O)CC(=O)NCc3ccco3)c(C)o2)cc1 (configuration not stated),29%,10%,-4,-5,?,40µM*
N#Cc1nn(-c2c(Cl)cc(C(F)(F)F)cc2Cl)c(N)c1S(=O)C(F)(F)F (configuration not stated),.,1.9µM*,-2,0,-23%,.
N/C(Cc1ccc([N+](=O)[O-])cc1)=N\OC(=O)c1ccco1,-3%,41%,35*,35*,19%,-2%
Cc1cc([N+](=O)[O-])ccc1NC(c1nnc(-c2ccccc2)o1)c1ccccc1F (configuration not stated),.,.,.,.,.,3%
CCN(Cc1ccccc1)C(=O)c1c(C)oc2ncn(C)c(=O)c12,.,.,.,.,.,11%
COc1ccc(NC(=O)C/C(C)=N/NC(=O)c2cnccn2)cc1,-3%,11%,99*,28*,35%,-26%
Cn1nnnc1SCCNCc1ccccc1OCc1ccc(Cl)cc1,14%,?,-8,-5,12µM*,7%
O=c1c2oc3ccccc3c2n(Cc2ccccc2F)c(=O)n1Cc1ccco1,.,.,.,.,.,3%
Cc1nn(-c2nc3ccccc3s2)c(N)c1Sc1ccc(F)cc1,-3%,99%,48*,20*,?,10%
CCOc1ccc(C2c3c(oc4cc(C)c(C)cc4c3=O)C(=O)N2CCCN2CCOCC2)cc1 (configuration not stated),-30%,.,-19,-1,44%,-15%

# Bioassay records (PubChem)
